Reference: the supplement of paper PMC8699584
“And” between values parts separate entries of the source, which are not always exact repeats. Identical values can stand only once. Counter-ions that a name gives are not always drawn. ± gives the standard deviation of the averaged measurements.

Tests used:
Molm13 = assay: cell viability relative to DMSO control (bortezomib = 0%); higher = less growth inhibition; details: 10 nM; 72 h
Method in brief: (§1)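 Cell viability was assessed by CellTiter-Glo luminescence. Acute myeloid leukemia cells were seeded at 1000 cells per well in 50 µL on a 384-well library of 679 compounds at a single 10 nM dose for 72 h. Per-plate linear regression set DMSO-treated cells at 100% and positive-control-treated cells at 0%.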

Mv4-11 = assay: as above; details: 10 nM; 72 h
Method in brief: as §1

Row | Structure (SMILES) | cell viability (Molm13) | cell viability (Mv4-11)
1 | C=C(C)[C@@H]1CC[C@]2(C)CC[C@]3(C)[C@H](CC[C@@H]4[C@@]5(C)CC[C@H](O)C(C)(C)[C@@H]5CC[C@]43C)[C@@H]12 [Lupeol] | 101 ± 9.8% | 94.9 ± 1.2%
2 | CC(C)(C)c1cc(C=C(C#N)C(N)=S)cc(C(C)(C)C)c1O | 108 ± 5.4% | 111 ± 3.4%
3 | CNC(=O)c1cc(Oc2ccc(NC(=O)Nc3cc(C(C)(C)C)nn3-c3ccc4ncccc4c3)c(F)c2)ccn1 [DCC-2036 (Rebastinib)] | 95.7 ± 1.2% | 107 ± 7.3%
4 | O=C(Nc1ccccc1C(=O)NC1CCCCNC1=O)c1cc2ccccc2s1 (centres undefined) | 98.3 ± 4.7% | 103 ± 1.5%
5 | NC(=O)c1ccccc1Nc1ccnc(Nc2cccc(O)c2)n1 | 106 ± 34% | 89.2 ± 14%
6 | COc1ccc(CNc2nc(N(CCO)CCO)nc3c2ncn3C(C)C)cc1 | 102 ± 7% | 104 ± 8.2%
7 | Oc1ccc(Nc2nc(-c3ccc(Cl)cc3)cs2)cc1 | 99.73 ± 0.67% | 105.24 ± 0.067%
8 | C[C@H]1[C@H](C)CC[C@]2(C(=O)O)CC[C@]3(C)C(=CC[C@@H]4[C@@]5(C)C[C@@H](O)[C@H](O)C(C)(C)[C@@H]5CC[C@]43C)[C@H]12 [Corosolic acid] | 113 ± 26% | 106 ± 11%
9 | Cn1cc(C2=C(c3cn(CCCN)c4ccccc34)C(=O)NC2=O)c2ccccc21 [Bisindolylmaleimide VIII (acetate)] | 111 ± 18% | 119 ± 26%
10 | O.O.O.O.O=C([O-])CC(O)(CC(=O)[O-])C(=O)[O-].[Li+].[Li+].[Li+] [Lithium citrate tribasic tetrahydrate] | 109 ± 1.3% | 114 ± 1.7%
11 | COc1cc(Nc2ncc(F)c(Nc3ccc4c(n3)N(COP(=O)(O)O)C(=O)C(C)(C)O4)n2)cc(OC)c1OC [Fostamatinib (R788)] | 99.7 ± 0.34% | 104 ± 1.8%
12 | Cn1cc(C2=C(c3ccc(Cl)cc3Cl)C(=O)NC2=O)c2ccccc21 | 96.9% and 84.3% | 106% and 108%
13 | CCOc1cc(C(=O)N2CCC(N3CCN(C)CC3)CC2)ccc1Nc1ncc2c(n1)N(C1CCCC1)c1ccccc1C(=O)N2C | 111 ± 7.2% | 96.1 ± 19%
14 | c1cc(-c2cnn3cc(-c4ccc(N5CCNCC5)cc4)cnc23)c2cccnc2c1 | 107 ± 1.7% | 103 ± 1.1%
15 | N[C@@H]1CCCN(c2c(/C=C3\SC(=O)NC3=O)cccc2-c2ccccc2)C1 | 103 ± 1.3% | 125 ± 9.2%
16 | CN(C)Cc1cccc(N/C(=C2\C(=O)Nc3cc(C(N)=O)ccc32)c2ccccc2)c1 | 114 ± 4.6% | 134 ± 3.4%
17 | C[S+]([O-])c1ccc(-c2nc(-c3ccc(F)cc3)c(-c3ccncc3)[nH]2)cc1 (centres undefined) | 104% and 108% and 110% | 110% and 114% and 112%
18 | Cc1ccc([N+](=O)[O-])cc1S(=O)(=O)N(C)/N=C/c1cnc2ccc(Br)cn12 [PIK-75 (hydrochloride)] | 94.7 ± 11% | 92.2 ± 7.8%
19 | O=C(NOC[C@H](O)CO)c1ccc(F)c(F)c1Nc1ccc(I)cc1F | 89.4% and 96.2% | 95.5% and 86.8%
20 | Cc1cc(Nc2cc(CN3CCOCC3)c3nc(C)c(Cc4ccc(Cl)cc4F)n3n2)n[nH]1 | 82.5 ± 8.9% | 113 ± 2%
21 | Fc1ccc2[nH]ccc2c1-c1nc(N2CCOCC2)c2sc(CN3CCN(CC4CC4)CC3)cc2n1 | 111 ± 13% | 119 ± 7.6%
22 | CCN1CCN(c2ccc(Nc3cc(N(C)C(=O)Nc4c(Cl)c(OC)cc(OC)c4Cl)ncn3)cc2)CC1 | 110 ± 17% | 106 ± 16%
23 | N=C(N)NC(=N)NCCc1ccccc1 [Phenformin hydrochloride] | 91.3 ± 30% | 107 ± 19%
24 | Nc1ccc(C(=O)Nc2cccc(-c3nc(N4CCOCC4)c4oc5ncccc5c4n3)c2)cn1 | 104% and 101% | 106% and 108%

Row | Structure (SMILES) | cell viability (Molm13) | cell viability (Mv4-11)
25 | O=C(NC[C@H](O)CO)c1ccncc1Nc1ccc(I)cc1F | 91.6% and 95% | 103% and 92.3%
26 | COc1cccc(-c2cc(=O)c3ccccc3o2)c1N | 105 ± 10% | 103 ± 8.4%
27 | Cn1cc(-c2ccc3nnc(Sc4ccc5ncccc5c4)n3n2)cn1 | 127 ± 6.4% | 104 ± 4.2%
28 | COc1cc2nccc(Oc3ccc(NC(=O)C4(C(=O)Nc5ccc(F)cc5)CC4)cc3)c2cc1OC [XL184(Cabozantinib malate)] | 15 ± 7.9% | 42 ± 6.5%
29 | O=C(NCc1cccc(O)c1)c1cc2cc(F)ccc2[nH]1 | 113 ± 3.2% | 114 ± 1.2%
30 | O=C1NC(=O)/C(=C/c2ccc3nccnc3c2)S1 | 102 ± 17% | 113 ± 4.8%
31 | C[C@@H]1CCN(C(=O)CC#N)C[C@@H]1N(C)c1ncnc2[nH]ccc12 | 109% and 101% | 99.7% and 105%
32 | CNC(=O)c1cc(Oc2ccc(NC(=O)Nc3ccc(Cl)c(C(F)(F)F)c3)c(F)c2)ccn1 [Regorafenib (BAY 73-4506)] | 101 ± 7.3% | 110.3 ± 0.69%
33 | CCOc1cc2ncc(C#N)c(Nc3ccc(F)c(Cl)c3)c2cc1NC(=O)/C=C/CN(C)C [Pelitinib (EKB-569)] | 104 ± 12% | 104 ± 3.4%
34 | COc1cc(Nc2nc3ccccc3nc2NS(=O)(=O)c2ccc(NC(=O)c3ccc(C)c(OC)c3)cc2)cc(OC)c1 | 107 ± 25% | 116.8 ± 0.41%
35 | Cc1cc2c(F)c(Oc3ncnn4cc(OC[C@@H](C)OC(=O)[C@H](C)N)c(C)c34)ccc2[nH]1 | 101 ± 38% | 106 ± 5.3%
36 | O=C1NC(=O)C(c2ccccc2[N+](=O)[O-])=C1Nc1ccc(O)c(Cl)c1 | 110 ± 9.4% | 120 ± 9.7%
37 | O=Nc1c(-c2c(O)[nH]c3ccccc23)[nH]c2ccccc12 [Indirubin-3'-monoxime] | 88 ± 13% | 80.7 ± 4.5%
38 | CNc1nc(-c2ccc3c(N)n[nH]c3c2)cc(N2C[C@@H](C(=O)NC3CCCCC3)CC[C@H]2C)n1 | 112 ± 2.6% | 99.15 ± 0.68%
39 | COc1cc(OC2CCN(C)CC2)ccc1Nc1ncc2c(n1)n(C1CCCC1)c(=O)n2C | 107 ± 7.8% | 104.1 ± 0.45%
40 | CNC(=O)c1c(C)oc2cc(Oc3ncnc4cc(OC)c(OC)cc34)ccc12 [Fruquintinib] | 103 ± 25% | 106 ± 2.8%
41 | CN(C)C/C=C/C(=O)Nc1cc2c(Nc3ccc(F)c(Cl)c3)ncnc2cc1O[C@H]1CCOC1 [Afatinib (BIBW2992)] | 87.5 ± 7.3% | 97.7 ± 6.9%
42 | Cc1nc2ccc(-n3ncc(C(=O)c4cc5ccccc5[nH]4)c3N)cc2[nH]1 | 114 ± 3.2% | 110 ± 12%
43 | COc1ccc(C(=C2C(=O)Nc3ccccc32)c2ccc(OC)cc2)cc1 | 95.1 ± 2.4% | 103 ± 5%
44 | COc1ccc(COc2ccc(Cc3cnc(N)nc3N)cc2OC)cc1 | 110 ± 17% | 123 ± 11%
45 | COc1cc2c(Nc3ccc(NC(=O)c4ccccc4)cc3)ncnc2cc1OCCCN1CCOCC1 | 87.8 ± 50% | 120 ± 19%
46 | N#CC(=C(/N)Sc1ccccc1N)/C(C#N)=C(/N)Sc1ccccc1N | 104 ± 12% | 129 ± 2.2%
47 | CCN1CCN(Cc2ccc(Nc3ncc(F)c(-c4cc(F)c5nc(C)n(C(C)C)c5c4)n3)nc2)CC1 | 105% and 98.2% | 102% and 112%
48 | Nc1n[nH]c(N)c1N=Nc1ccc(O)cc1 | 117 ± 6.2% | 110 ± 14%

Row | Structure (SMILES) | cell viability (Molm13) | cell viability (Mv4-11)
49 | O=C1c2ccccc2C(=O)C1c1ccccc1 [Phenylindione] | 95.7 ± 6.6% | 114 ± 1.8%
50 | CCCCCCCCCC(=O)CC(O)S(=O)(=O)O (centres undefined) [Sodium houttuyfonate] | 108 ± 1.5% | 106 ± 1.1%
51 | C=CC(=O)N1CCC(Oc2cc3c(Nc4ccc(Cl)c(Cl)c4F)ncnc3cc2OC)CC1 [Poziotinib (HM781-36B)] | 111.4 ± 0.44% | 113 ± 10%
52 | COc1ccc(S(=O)(=O)Nc2ccccc2CN(C)C/C=C/c2ccc(Cl)cc2)cc1 [KN-92 (hydrochloride)] | 129 ± 18% | 109 ± 10%
53 | O=C1NCCCc2c1oc1ccc(O)cc21 | 107 ± 1.9% | 104 ± 3.1%
54 | Cc1cc2sc(NC(=O)Cc3ccccc3)nc2cc1Cl | 116 ± 19% | 119 ± 4.2%
55 | CC#CC(=O)N1CCC[C@H]1c1nc(-c2ccc(C(=O)Nc3ccccn3)cc2)c2c(N)nccn12 [Acalabrutinib] | 111 ± 8.4% | 125.6 ± 1.1%
56 | Cc1nc(-c2cn3c(n2)-c2ccc(-c4cnn(C(C)(C)C(N)=O)c4)cc2OCC3)n(C(C)C)n1 | 94.6 ± 8.3% | 123 ± 5.4%
57 | COc1ccc2cc1Oc1ccc(cc1)C[C@H]1c3cc(c(OC)cc3CCN1C)Oc1c(O)c(OC)cc3c1[C@H](C2)N(C)CC3 [Fangchinoline] | 90.9 ± 1.6% | 122 ± 9.6%
58 | S=C(NCc1ccc2c(c1)OCO2)N1CCN(c2ncnc3c2oc2ccccc23)CC1 [Amuvatinib(MP470)] | 101 ± 10% | 103 ± 15%
59 | Cn1c(=O)n(-c2ccc(C(C)(C)C#N)cc2)c2c3cc(-c4cnc5ccccc5c4)ccc3ncc21 [BEZ235 (NVP-BEZ235, Dactolisib)] | 113 ± 7.9% | 102 ± 6.4%
60 | O=C(NOCC1CC1)c1cc(Br)c(F)c(F)c1Nc1ccc(I)cc1Cl | 110 ± 11% | 113 ± 2.4%
61 | C[C@@H]1O[C@@H](Oc2c(-c3cc(O)c(O)c(O)c3)oc3cc(O)cc(O)c3c2=O)[C@H](O)[C@H](O)[C@H]1O [Myricetrin] | 89.1 ± 14% | 112 ± 35%
62 | CC(C)n1cnc2c(NCc3ccccc3)nc(NCCCO)nc21 [Bohemine] | 95.3 ± 4.3% | 103 ± 13%
63 | Cc1c(CN2CCN(C(=O)[C@H](C)O)CC2)sc2c(N3CCOCC3)nc(-c3cnc(N)nc3)nc12 [Apitolisib (GDC-0980, RG7422)] | 108 ± 2.2% | 104 ± 14%
64 | O=C1NCCSc2c1sc1ccc(O)cc21 | 92.9 ± 24% | 103 ± 14%
65 | O=C(Nc1cc(Cl)cc2c1[nH]c1cnccc12)c1cccnc1 | 110 ± 1.9% | 110.7 ± 0.66%
66 | N#CCC(=O)NN [Cyanoacetohydrazide] | 128 ± 1.3% | 109 ± 22%
67 | COCCOc1cnc2ccn([C@H](C)c3nnc4c(F)cc(-c5cnn(C)c5)cn34)c(=O)c2c1 | 104 ± 13% | 115 ± 1.6%
68 | CN(C)Cc1cccc(N=C(c2ccccc2)c2c(O)[nH]c3cc(C(=O)N(C)C)ccc23)c1 | 108 ± 4.4% | 111 ± 12%
69 | Nc1cc(C(F)(F)F)c(-c2cc(N3CCOCC3)nc(N3CCOCC3)n2)cn1 [BKM120 (NVP-BKM120, Buparlisib)] | 93.7 ± 4.8% | 99.8 ± 2.8%
70 | CNc1nc(Nc2cn(C(C)(C)C#N)nc2C)ncc1C(F)(F)F | 109 ± 2.8% | 117 ± 11%
71 | O=c1cc(-c2ccccc2)oc2c(O)c(O)ccc12 [7,8-Dihydroxyflavone] | 108 ± 16% | 104 ± 4%
72 | Cc1ccc(CNc2ncnc3ccc(-c4ccc(CO)o4)cc23)o1 | 118 ± 2% | 107 ± 12%
